Measurements from PubChem BioAssay AID463173 (ICCB-Longwood Screening Facility, Harvard Medical School, 2010).
Screen size: about 52,000 compounds; about 4,300 (8.3%) were called active. The sample as a whole holds a higher share of actives than the screen did. Values without a mark were called inactive. No stated cut-off is given here; in the data, active means survival mostly below about 52% (no sharp cut-off); inactive means mostly above about 56%.

Each compound was assayed on DeltatarO mutant (assay: growth inhibition of S. aureus wild type versus tarO mutant, primary screen, teichoic acid synthesis inhibitors, RN4220, OD600 (AID 463173)). Settings: OD600, 18 h, active compounds read low, screened at 18.75 µg/mL (by protocol).

| Compound | survival |
| --- | --- |
| COCCNC(=O)c1cc(-c2cccc(Cl)c2)on1 | 134% |
| COc1ccc(-c2noc(CN(C(=O)Cc3ccc(C)cc3)C(C)C)n2)cc1 | 16% (active) |
| CSc1ccc(C2c3c(-c4ccccc4O)n[nH]c3C(=O)N2Cc2ccncc2)cc1 (stereo unspecified) | 70% |
| COc1ccc(C2C(C(=O)Nc3cccnc3)=C(C)Nc3nc(-c4ccc(OC)c(OC)c4)nn32)cc1 (stereo unspecified) | 150% |
| Cc1oc2ccc(O)c(CN(C)Cc3ccccc3)c2c1C(=O)Nc1cccc(Cl)c1C | 11% (active) |
| CCOc1ccc(C(=O)N2CCC(c3ccncc3)CC2)cc1 | 94% |
| Cc1ccc(-c2cc(NC(=O)C(C)Oc3ccccc3F)on2)cc1 (stereo unspecified) | 33% (active) |
| COC(=O)c1cccc(NC(=O)Nc2cc(C(=O)NCc3cccc(F)c3)ccc2N2CCCC2)c1 | 91% |
| Cc1ccc(CNC(=O)Cn2c3ncccc3c(=O)n2-c2ccc(C)cc2)cc1 | 116% |
| Cc1ccccc1Nc1c(-c2ccc(N3CCOCC3)cc2)nc2ccc(Br)cn12 | 74% |
| CCOc1ccccc1NC(=O)Cn1nc2c3cc(F)ccc3n(Cc3cccc(C)c3)cc-2c1=O | 72% |
| Cc1ccc(O)c(NC(=O)c2cc(-c3ccc4c(c3)OCO4)on2)c1 | 71% |
| CCOc1ccc(Oc2nc(NC)nc(N3CCOCC3)n2)nn1 | 99% |
| O=C(O)c1ccc(NC(=O)c2ccc(Cl)c(S(=O)(=O)N3CCCCCC3)c2)cc1 | 131% |
| O=C1CN(C(=O)COc2ccc(Cl)cc2)C(c2ccc(F)cc2)c2cc(Br)ccc2N1 (stereo unspecified) | 36% (active) |
| CCOC(=O)c1cccc(Nc2ccc3cc(S(=O)(=O)N4CCCCC4)ccc3n2)c1 | -1% (active) |
| COc1ccc(OC)c(NC(=O)c2cn(CC(C)C)c(=O)c3cc(OC)c(OC)cc23)c1 | 50% (active) |
| COc1ccc(CNC(=O)c2cnc3sc(N4CCCCCC4)nn3c2=O)cc1 | 101% |
| N#C/C(=C\c1ccc(-c2cc(Cl)ccc2Cl)o1)C(=O)Nc1ccccc1C(=O)O | 37% (active) |
| O=C(CSc1nnc(-c2ccccc2Br)n1-c1ccccc1)c1ccc(F)cc1 | 17% (active) |
| O=C(CCCCCn1c(=O)[nH]c2ccsc2c1=O)NCc1ccccc1 | 89% |
| Cc1nn(C)c2c1c(C(F)(F)F)cc(=O)n2C(C)C(=O)N1CCN(c2ccccc2)CC1 (stereo unspecified) | 86% |
| Cc1cc(C)cc(NC(=O)C2CCCN(S(=O)(=O)c3cccc4nsnc34)C2)c1 (stereo unspecified) | 105% |
| CCOC(=O)c1noc2ncnc(N3CCN(c4ccccc4OC)CC3)c12 | 77% |

| Compound | survival |
| --- | --- |
| O=C(CCn1cnc2onc(-c3ccc(F)cc3)c2c1=O)N1CCN(c2ccccc2F)CC1 | -4% (active) |
| O=C(NCc1cccc(F)c1)c1cccc(NC(=O)c2nsc3ccccc23)c1 | 85% |
| COc1ccccc1NC(=O)CSc1oc(-c2ccccc2)nc1S(=O)(=O)c1ccccc1 | 145% |
| COc1ccc(CNc2nc(-c3ccc(Cl)cc3)cc(C(F)(F)F)n2)cc1 | 29% (active) |
| Cc1cccc(OCc2nc(CC(=O)Nc3ccc(C)cc3C)cs2)c1 | 79% |
| Cc1ccc(-c2nnc(SCC(=O)NCc3ccccc3)o2)cc1 | 142% |
| COc1ccccc1-c1noc(-c2ccc(N(C)Cc3ccccc3)c([N+](=O)[O-])c2)n1 | 36% (active) |
| CC1C(=O)CC(c2ccco2)NC1c1ccco1 (stereo unspecified) | 56% |
| CCc1ccccc1NC(=O)c1ccc2c(c1)N(Cc1cc(C)ccc1C)C(=O)c1ccccc1S2(=O)=O | 84% |
| COc1ccc(OC)c(-c2noc(N3CCN(c4ccc(C(C)=O)cc4)CC3)n2)c1 | 134% |
| Cc1ccc(NC2(c3ccccc3)C(=O)c3ccccc3C2=O)cc1F | 58% (active) |
| COc1cccc(CN(C(=O)c2ccc(C(C)(C)C)cc2)C2CCS(=O)(=O)C2)c1 (stereo unspecified) | 70% |
| CC(C)NC(=O)CSc1nc2ccccc2n1CC(=O)NC(C)C | 96% |
| COc1ccc(NC(=O)CSc2nc(-c3ccco3)cc(C(F)(F)F)n2)cc1OC | 63% |
| CCOc1ccccc1-c1cc(C(=O)N/N=C(\C)c2ccco2)[nH]n1 | 85% |
| CC(C)c1ccc(S(=O)(=O)NCc2nc3cccnc3n2Cc2ccc(F)cc2)cc1 | 88% |
| CCOc1ccccc1Nc1sc(C(=O)c2ccccc2)c(N)c1C(=O)NCCc1ccccc1 | 99% |
| CC1=C(c2ccc(C(C)C)cc2)S(=O)(=O)N=C1N1CCC(C(=O)NCc2ccccc2)CC1 | -1% (active) |
| CCOC(=O)C1(C)C=C(Nc2cccc(C(=O)O)c2)C(=O)N1c1ccccc1 (stereo unspecified) | 73% |
| CCCCN(CCCNC(=O)CN1N=C(c2ccccc2)CCC1=O)c1ccccc1 | 88% |
| COc1ccc(OC)c(CC2C(=O)Nc3ccc(Br)cc32)c1 (stereo unspecified) | 72% |
| COc1cc(NC(=O)c2nc3cc(C)c(C)cc3n(C)c2=O)cc(OC)c1OC | 94% |
| CCOc1ccccc1NC(=O)c1ccc2c(Cl)c3c(nc2c1)CCC3 | 82% |
| O=C(Nc1cccc(C(=O)OCc2cc(=O)n3nc(C4CC4)sc3n2)c1)c1ccccc1 | 6% (active) |

| Compound | survival |
| --- | --- |
| CCOC(=O)c1sc2nc(C)n(CC(=O)Nc3cccc(Cl)c3)c(=O)c2c1C | 71% |
| NC(=O)CN1C(=O)C(O)(CC(=O)/C=C\c2ccccc2)c2ccccc21 (stereo unspecified) | 96% |
| CCOc1ccc(CCNC(=O)Cn2c(=O)c3cccn3c3ccc(F)cc32)cc1OCC | 74% |
| COc1ccccc1NC(=O)NC1(C(=O)N2CCCCC2)CCCCC1 | 85% |
| Cc1ccc(CCNC(=O)c2cc3sccc3n2Cc2ccc(F)cc2)cc1 | 87% |
| CCOC(=O)c1cc2c(=O)n3ccccc3nc2n(Cc2ccco2)c1=NC(=O)c1ccc(C(C)(C)C)cc1 | 36% (active) |
| CCc1ccc(-c2nc(CSCC(=O)N3CCN(c4ccc(F)cc4)CC3)c(C)o2)cc1 | 73% |
| Cc1ccc(NC(=O)C2CCN(c3nc4ccccc4nc3C(F)(F)F)CC2)cc1C | 91% |
| Cc1ccc(NC(=O)CCc2nc3cccnc3n2-c2ccccc2)cc1 | 80% |
| Cc1ccc(CN2C(=O)C(O)(c3c(C)[nH]c4ccccc34)c3ccccc32)cc1 (stereo unspecified) | 101% |
| Cc1ccc(C(=O)Nc2c(-c3ccccc3)nc3ccccn23)cc1C | 34% (active) |
| O=C(NCCc1ccc(Cl)cc1)c1c2c(nc3ccccc13)C(=O)N(C1CCCCC1)C2 | 92% |
| COc1ccc(-c2nc(CS(=O)(=O)CC(=O)NCCc3ccc(C)cc3)c(C)o2)cc1 | 85% |
| O=c1c2sc3ccccc3c2n(Cc2cccc(Cl)c2)c(=O)n1Cc1ccccc1 | 66% |
| CC(=O)N1CCc2c(sc3c2c(=O)n(-c2ccccc2)c(=O)n3CC(=O)Nc2ccccc2C)C1 | 71% |
| COc1ccc(-c2noc(CN(C(=O)c3ccc(C)cc3C)C(C)C)n2)cc1 | -3% (active) |
| COc1ccc(NC(=O)Cn2cnc3sc(C)c(S(=O)(=O)N4CCN(C)CC4)c3c2=O)cc1OC | 167% |
| Cc1cc(C)n2nc(-c3ccccc3)cc2n1 | 97% |
| Cc1c(NC(=O)c2cc(-c3ccc(Cl)cc3)on2)c(=O)n(-c2ccccc2)n1C | 121% |
| C=Cc1ccc(Cn2c(C)c(CNCCc3ccccc3C)c(C(=O)O)c2C)cc1 | 53% |
| COc1ccccc1NC(=O)N1CCNCC1 | 73% |
| CCN1C(C(=O)c2ccccc2)=C(OC(=O)COc2ccccc2)c2ccccc2S1(=O)=O | 41% (active) |
| CC(=O)N1CCCc2cc(S(=O)(=O)N3CCCC(C(=O)Nc4cccc(F)c4)C3)ccc21 (stereo unspecified) | 87% |
| COc1cc(NC(=O)Cn2cnc3c2c(=O)n(C)c(=O)n3C)c(OC)cc1Cl | 65% |

| Compound | survival |
| --- | --- |
| O=C(NCCn1cc(SCc2ccccc2Cl)c2ccccc21)c1cccs1 | 57% |
| CNC(=O)c1cc(-c2ccc(OC)cc2)nc2ccccc12 | 77% |
| Cc1ccc(NC(=O)c2cc3c(=O)[nH]c4ccccc4c3n2C)cc1F | 83% |
| COc1cc2ccccc2cc1C(=O)Nc1ccc2oc(-c3cccc(Cl)c3Cl)nc2c1 | 56% |
| COc1ccccc1CC(=O)Nc1ccc2nc(Nc3cccc(Cl)c3)cc(C)c2c1 | 144% |
| CCOc1ccc(NC(=O)C2CCN(S(=O)(=O)c3ccc4c(c3)oc(=O)n4C)CC2)cc1 | 91% |
| COc1ccccc1NC(=O)CSc1nc(-c2ccccc2F)nc2cc(=O)[nH]n12 | 71% |
| CCN1CCCC1CNC(=O)Nc1c[nH]c2ccc(C)cc2c1=O (stereo unspecified) | 102% |
| Cc1ccc(NS(=O)(=O)c2ccc3c4c(cccc24)C(=O)N3)c(C)c1 | 58% |
| CN(C)CCNC(=O)C(=O)NCC(c1cccnc1)N1CCN(c2ccccc2)CC1 (stereo unspecified) | 54% (active) |
| CS(=O)(=O)N1CCN(c2ncnc3c(-c4ccc(Cl)cc4)nsc23)CC1 | 99% |
| CCOc1ccccc1CNC(=O)c1cccn1-c1nnc(N2CCCCC2)s1 | 131% |
| C=CCNc1nc(C(C)C)nc2c1nnn2Cc1ccccc1 | 86% |
| CC1CCCCN1C(=O)C1COc2ccccc2O1 (stereo unspecified) | 65% |
| CCN1CCN(CCC(=O)Nc2ccc(OC)cc2)CC1 | 97% |
| O=C1c2[nH]nc(-c3ccccc3O)c2C(c2ccc(F)cc2)N1CCO (stereo unspecified) | 78% |
| COc1ccc(-c2noc(-c3ccc(NC4CCCC4)c([N+](=O)[O-])c3)n2)cc1 | 108% |
| Cc1c(C(=O)N2CCCC2)oc2c1-c1nn(CC(=O)NC(C)c3ccccc3)cc1CC2 (stereo unspecified) | 72% |
| CCC(C)[C@@H](C(=O)Nc1ccc(C)cc1)N1Cc2ccccc2C1=O (stereo partly specified) | 74% |
| CCn1c(CN2CCC(C)CC2)nc2cc(NC(=O)COc3ccc([N+](=O)[O-])cc3)ccc21 | 82% |
| Cc1ccc(-c2noc(CCCC(=O)NCc3ccco3)n2)cc1 | 53% |
| CC(C)C12CN3CC(C(C)C)(CN(C1)C3c1ccc(Cl)cc1)C2=O (stereo unspecified) | 39% (active) |
| CCOc1ccc(Nc2nc(C)c(NC(=O)c3cccc(OC)c3)c(Nc3ccc(OCC)cc3)n2)cc1 | 112% |
| CCOc1ccc(NC(=O)CSc2oc(-c3cccs3)nc2S(=O)(=O)c2ccc(Cl)cc2)cc1 | 63% |
